Assay results from PubChem BioAssay AID1851 (National Center for Advancing Translational Sciences (NCATS), 2009).
Screen size: about 16,000 compounds; about 5,100 (32%) were called active. Another 25% or so got no clear call; they are omitted. Some of the results follow. Unmarked numbers belong to inactive results. The call rests on the fitted dose curve; in most records, active means well fitted curve in the direction sought with a large enough effect; inconclusive means small, poorly fitted or top-dose-only effect, or effect the other way; inactive means no such curve, though single readings can be large or run the other way.

Each compound was assayed against Cytochrome P450 3A4 (Homo sapiens) (UniProt P08684) (assay: Cytochrome panel assay with activity outcomes). Conditions: recombinant CYP, pro-luciferin dealkylation, luminescence, p450-cyp3a4; series mostly up to 57.1 µM; activity, negative = inhibition: at the top concentration.
On the % scale 0 is the no-effect control and ±100 the full control effect.

Cytochrome P450 3A4 (Homo sapiens), sequence (P08684 whole entry, looked up): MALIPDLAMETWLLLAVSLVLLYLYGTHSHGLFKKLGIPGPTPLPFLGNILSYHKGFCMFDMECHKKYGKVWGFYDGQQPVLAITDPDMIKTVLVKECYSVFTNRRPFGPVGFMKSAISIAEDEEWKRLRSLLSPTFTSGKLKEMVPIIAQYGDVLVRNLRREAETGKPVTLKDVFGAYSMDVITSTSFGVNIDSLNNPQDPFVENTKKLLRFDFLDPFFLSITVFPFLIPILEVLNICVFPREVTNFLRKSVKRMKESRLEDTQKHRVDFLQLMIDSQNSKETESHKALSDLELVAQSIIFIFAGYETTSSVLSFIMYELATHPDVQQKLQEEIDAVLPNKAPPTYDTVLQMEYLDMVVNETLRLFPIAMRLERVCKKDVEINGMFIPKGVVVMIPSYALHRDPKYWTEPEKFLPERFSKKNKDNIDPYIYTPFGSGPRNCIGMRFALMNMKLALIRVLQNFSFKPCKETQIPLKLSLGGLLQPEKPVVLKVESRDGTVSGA

Row | Compound | AC50 | activity, negative = inhibition
1 | FC(F)(F)c1ccccc1-c1cncnc1NCc1cccs1 | 0.251 µM (active) | –
2 | CCOc1ccccc1NC(=O)C1Cc2ccccc2CN1S(C)(=O)=O (centres undefined) | – | -25.2% [at 11.4 µM]
3 | N[C@H](C(=O)O)[C@@H]1[C@@H](C(=O)O)C1(F)F | – | -12.3%
4 | CCN=C(Nc1cccc(F)c1)SC1CC(=O)N(c2ccc(OC)cc2)C1=O (centres undefined) | 6.31 µM (active) | –
5 | CN(C)C(=O)/N=N\C(=O)N(C)C | – | -6.3%
6 | Cc1ccc2nc(NC(=O)CSCC(=O)OCC(=O)c3ccc(Br)cc3)sc2c1 | 10 µM (active) | –
7 | COc1ccc(F)cc1S(=O)(=O)NC(Cc1ccccc1)C(N)=O (centres undefined) | 15.8 µM (active) | –
8 | CCOC(=O)C1(S(=O)(=O)c2ccc(Cl)cc2)CCN(Cc2ccc(Cl)cc2)CC1 | 7.08 µM (active) | –
9 | c1ccc(-c2ccc(C3=Nn4c(Cn5nnc6ccccc65)nnc4SC3)cc2)cc1 | – | -11.6% [at 2.29 µM]
10 | COc1cc(CNCc2cccs2)cc(Br)c1OC | 7.08 µM (active) | –
11 | CN(C)c1ncc2nc(-c3ccc(Cl)cc3)c(=O)n(C)c2n1 | – | 5.8%
12 | O=C(Nc1ccc(-n2nncc2-c2ccco2)cc1)c1cc2ccccc2oc1=O | 4.47 µM (active) | –
13 | O=C(O)[C@@H]1[C@H](C(=O)O)[C@H]2C(=O)C=C[C@H]1N2Cc1ccccc1 | – | -7.47% [at 11.4 µM]
14 | COCCNc1nc(-c2ccc(N(C)C)cc2)nc2ccccc12 | 12.6 µM (active) | –
15 | C/C(CCN1CCCc2nc(C)c(C)cc21)=N\O[C@@H](C)CN1CCCCc2nc(C)c(C)cc21 | 3.98 µM (active) | –
16 | Brc1[nH]nc2ccccc12 | – | -8.63%
17 | COc1ccc(Sc2nc3ccccc3n3c(C(F)(F)F)nnc23)cc1 | – | -0.72% [at 11.4 µM]
18 | CCN(CC)CC[n+]1ccc2c(C)c3[nH]c4ccc(O)cc4c3c(C)c2c1 | – | -18.3% [at 11.4 µM]
19 | CCc1c2c(nc3cccc(C(C)C)c13)-c1cccc(=O)n1C2 | 15.8 µM (active) | –
20 | O=C(COC(=O)c1cccnc1Nc1cccc(C(F)(F)F)c1)NCc1ccc2c(c1)OCO2 | 0.501 µM (active) | –
21 | Fc1cccc(Cl)c1CSc1ncn[nH]1 | 4.47 µM (active) | –
22 | Cc1nc2cnc(Oc3cccc(Cl)c3)nc2n(CCc2ccccc2)c1=O | – | -22.7%
23 | CCOc1ccc(NC(=S)NC(=O)/C=C/c2ccc(C)cc2)c([N+](=O)[O-])c1 | – | 5.31%
24 | Cc1ccccc1NC(=O)C(C)c1cccc(C(=O)c2ccccc2)c1 (centres undefined) | 7.94 µM (active) | –
25 | N#Cc1c(-c2ccccc2)nc(-c2ccccc2)[nH]c1=O | – | -11%

Row | Compound | AC50 | activity, negative = inhibition
26 | CN(C)c1ncc2nc(CCc3ccccc3)c(=O)n(Cc3cccs3)c2n1 | 10 µM (active) | –
27 | CCc1ccc(OCCCC(=O)Nc2ccc(N3CCCCC3)cc2)cc1 | – | -10.4%
28 | CSc1cc(C)nc(NC(C)=O)n1 | – | -0.518%
29 | CC(C)C(=O)Nc1ccc(NC(=O)c2cccnc2)cn1 | – | -22.6%
30 | Cc1[nH]c2ccccc2c1CCNC(=O)c1ccc2c(c1[N+](=O)[O-])C(=O)c1ccccc1C2=O | 8.91 µM (active) | –
31 | COc1ccc(N2CCc3c(C)nc4c(OC)cc(OC)cc4c32)c(OC)c1 | 5.01 µM (active) | –
32 | CCOC(=O)c1cnn(CCOC(=O)C(C)(C)C)c1NC(=O)C(C)(C)C | 12.6 µM (active) | –
33 | O=C(O)c1ccc2c(c1)C(=O)N(C(Cc1ccc(O)cc1)C(=O)O)C2=O (centres undefined) | – | 5.23%
34 | Nc1[nH]c(=S)[nH]c(=O)c1N=Nc1c(Br)cc(S(N)(=O)=O)cc1Br | – | -21% [at 11.4 µM]
35 | Cc1ccc(NC2c3ncccc3C(=O)N2Cc2ccc(F)cc2)cc1 (centres undefined) | 4.47 µM (active) | –
36 | CCNc1ncc2nc(-c3ccccc3)c(=O)n(C3CC3)c2n1 | – | -27.1%
37 | CC1(CCC#N)N=C(SCCC#N)N(c2ccccc2)C1=O (centres undefined) | – | 4.2%
38 | Cn1c(C(=O)O)c(CC(=O)NCC2COc3ccccc3O2)c2ccccc21 (centres undefined) | – | -8.31% [at 11.4 µM]
39 | COc1cc(CNCc2cccs2)ccc1OCC(N)=O | – | -8.51%
40 | COCCn1c(=O)c(-c2cc(F)cc(F)c2)nc2cnc(OC)nc21 | 15.8 µM (active) | –
41 | O=C(NCc1ccccc1)c1sc(=S)n2c1[nH]c(=O)c1ccccc12 | 3.98 µM (active) | –
42 | Cc1sc2ncnc(OCC(=O)NC(C)C)c2c1C | – | 0.697% [at 11.4 µM]
43 | O=C(Oc1ccccc1)N1CCC2(CCCN(c3ncccn3)C2)CC1 | – | -28.9%
44 | C[N+](C)(CCCOc1ccccc1)c1ccccc1 | – | -0.656% [at 25.6 µM]
45 | CN1CCN(c2ncc3nc(-c4cccs4)c(=O)n(CCc4ccccc4)c3n2)CC1 | 20 µM (active) | –
46 | CN(C)c1oc(-c2ccccc2)nc1C#N | – | -21.4%
47 | Cn1c([N+](=O)[O-])cnc1CN1CCN(CCO)CC1 | – | -14.7% [at 11.4 µM]
48 | CC(C)NC(=O)N1CCC2(CC1)CCN(C(=O)c1cccn1C)CC2 | – | -9.8%
49 | Cc1cc(C(=O)Nc2c(C)n(C)n(-c3ccccc3)c2=O)c2ccccc2n1 | – | -18.9%
